Data from publication PMC5540273 (PLoS ONE, 2017).
Where “and” joins values, the source holds several entries; their conditions need not be identical. Equal entries are not always repeated. Where two headings read alike, the source gives them in different places.

What was measured:
ULK2 = details: concentration: 1 μM, replicates: in singlicate, n = 1
ULK3 = details: concentration: 1 μM, replicates: in singlicate, n = 1
VEGFR2 = system: T1, VEGFR2; details: concentration: 1 μM, replicates: in singlicate, n = 1
T1 construct: gene KDR

VPS34 = system: T2, VPS34; details: concentration: 1 μM, replicates: in singlicate, n = 1
T2 construct: gene PIK3C3

VRK2 = details: concentration: 1 μM, replicates: in singlicate, n = 1
WEE1 = details: concentration: 1 μM, replicates: in singlicate; n = 1
WEE2 = details: concentration: 1 μM, replicates: in singlicate, n = 1
WNK1 = details: concentration: 1 μM, replicates: in singlicate, n = 1
WNK2 = details: concentration: 1 μM, replicates: in singlicate, n = 1
WNK3 = details: concentration: 1 μM, replicates: in singlicate, n = 1
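Further: KINOMEscan kinase panel screen.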

| SMILES | %Inh (ULK2) | %Inh (ULK3) | %Inh (VEGFR2) | %Inh (VPS34) | %Inh (VRK2) | %Inh (WEE1) | %Inh (WEE2) | %Inh (WNK1) | %Inh (WNK2) | %Inh (WNK3) | %Inh (ULK2; 1 µM) | %Inh (ULK3; 1 µM) | %Inh (VEGFR2; 1 µM) | %Inh (VPS34; 1 µM) | %Inh (VRK2; 1 µM) | %Inh (WEE2; 1 µM) | %Inh (WNK1; 1 µM) | %Inh (WNK2; 1 µM) | %Inh (WNK3; 1 µM) |
| --- | --- | --- | --- | --- | --- | --- | --- | --- | --- | --- | --- | --- | --- | --- | --- | --- | --- | --- | --- |
| O=C(Nc1ccccc1F)NC1CCN(c2ccnc(Nc3ccc(F)cc3)n2)C1 (stereo not drawn) [GSK1379722] | 0% | 8% | 0% | 0% | 16% | 9% | 0% | 10% | 0% | 38% |  |  |  |  |  |  |  |  |  |
| O=C(CCO)NCCn1ccc2ncnc(Nc3ccc(Oc4cccc(C(F)(F)F)c4)c(Cl)c3)c21 | 0% | 0% | 0% | 0% | 0% | 1% | 0% | 0% | 0% | 0% |  |  |  |  |  |  |  |  |  |
| c1ccc(-c2ccc3c(-c4ccnc(Nc5ccc6c(c5)OCCO6)n4)cnn3n2)cc1 [GW818941] | 0% | 15% | 9% | 0% | 7% | 2% | 0% | 2% | 0% | 15% |  |  |  |  |  |  |  |  |  |
| CSc1ccc(NC2=C(c3ccccc3Cl)C(=O)NC2=O)cc1 [SB-342411] | 0% | 0% | 0% | 1% | 0% | 2% | 0% | 0% | 3% | 17% |  |  |  |  |  |  |  |  |  |
| Cl.O=S(=O)(c1cccc(F)c1)c1ccc(Nc2ncnc3cc(Br)sc23)cc1Cl [GSK306886] | 0% | 8% | 3% | 0% | 0% | 20% | 9% | 4% | 9% | 0% |  |  |  |  |  |  |  |  |  |
| FC(F)(F)c1ccc(-c2cc(-c3c[nH]nc3-c3ccccn3)ccn2)cc1 [GW599550] | 0% | 0% | 4% | 0% | 0% | 12% | 0% | 0% | 7% | 31% |  |  |  |  |  |  |  |  |  |
| Cl.Fc1ccccc1COc1ccc(Nc2ncnc3ccc(-c4nnc(C(F)(F)F)o4)cc23)cc1Cl [GW424170] | 0% | 6% | 4% | 0% | 0% | 3% | 5% | 7% | 0% | 15% |  |  |  |  |  |  |  |  |  |
| Cn1cc(-c2ccc3c(c2)CCN3C(=O)Cc2cccc(C(F)(F)F)c2)c2c(N)ncnc21 [GSK2606414] | 0% | 3% | 0% | 22% | 20% | 0% | 19% | 3% | 7% | 0% |  |  |  |  |  |  |  |  |  |
| N#Cc1ccc(Oc2ccc(Nc3ncnc4cc[nH]c34)cc2Cl)cc1 | 34% | 30% | 12% | 0% | 3% | 28% | 8% | 0% | 7% | 0% |  |  |  |  |  |  |  |  |  |
| CN1c2ccc(-c3ccc(C(=O)NCCO)cc3)cc2-c2[nH]ncc2S1(=O)=O | 30% | 0% | 44% | 30% | 0% | 0% | 1% | 0% | 0% | 0% |  |  |  |  |  |  |  |  |  |
| CCc1nc(-c2cccc(N(C)S(=O)(=O)c3ccccc3)c2)c(-c2ccnc(Nc3ccc(N4CCN(C(C)=O)CC4)nc3)n2)s1 [GSK1645895] | 0% | 9% | 31% | 0% | 0% | 0% | 0% | 3% | 0% | 16% |  |  |  |  |  |  |  |  |  |
| COc1ccc(-c2nc3n(c2-c2ccncc2)CCC3)cc1 [SKF-104493] |  |  |  |  |  | 0% |  |  |  |  | 13% and 0% | 13% and 0% | 15% and 0% | 28% and 20% | 7% and 0% | 13% and 0% | 27% and 0% | 0% and 21% | 33% and 16% |
| Cn1ccc2ncnc(Nc3ccc(Oc4cccc(Cl)c4)c(Cl)c3)c21 | 31% | 38% | 0% | 52% | 0% | 0% | 34% | 0% | 31% | 0% |  |  |  |  |  |  |  |  |  |
| CC(C)(C)c1ccc(-n2cnc3c(N)ncnc32)cc1 [SKF-97263] | 4% | 17% | 11% | 0% | 9% | 0% | 2% | 3% | 0% | 0% |  |  |  |  |  |  |  |  |  |
| Fc1ccc(Nc2nccc(-c3c(-c4ccc(Cl)cc4)nn4ncccc34)n2)cc1F [GW829058] | 100% | 33% | 25% | 5% | 34% | 10% | 2% | 42% | 0% | 41% |  |  |  |  |  |  |  |  |  |
| CCn1c(-c2ccncc2)nc2cnccc21 [SB-735216] | 8% | 25% | 24% | 25% | 0% | 0% | 1% | 0% | 29% | 21% |  |  |  |  |  |  |  |  |  |
| Cc1cc(N2CCC(NS(=O)(=O)c3ccc(F)cc3)CC2)nc(Nc2cccc(C#N)c2)n1.O=C(O)C(F)(F)F [GSK1653537] | 0% | 4% | 0% | 0% | 0% | 10% | 15% | 6% | 13% | 2% |  |  |  |  |  |  |  |  |  |
| Fc1cccc(COc2ccc(Nc3ncnc4nn5ccccc5c34)cc2Cl)c1 [GW689066] | 0% | 2% | 0% | 60% | 28% | 0% | 0% | 0% | 0% | 20% |  |  |  |  |  |  |  |  |  |
| COC(=O)c1cccc(NC(=O)NCCNc2ccnc(Nc3ccc(F)cc3)n2)c1 [GSK1379883] | 0% | 23% | 5% | 10% | 0% | 39% | 16% | 24% | 0% | 9% |  |  |  |  |  |  |  |  |  |
| O=c1cc(N2CCOCC2)nc2n(Cc3cccc(Cl)c3)ccn12 [GSK2296823] | 0% | 11% | 6% | 93.3% | 2% | 0% | 13% | 5% | 0% | 3% |  |  |  |  |  |  |  |  |  |
| Clc1cccc(-c2nc(Nc3ccncc3)c3ccccc3n2)c1 [GW873004] | 0% | 0% | 0% | 48% | 0% | 0% | 0% | 0% | 0% | 0% |  |  |  |  |  |  |  |  |  |
| CCCc1ccc(S(=O)(=O)NC2CCN(c3ccnc(Nc4ccc(OC)cc4)n3)C2)cc1 (stereo not drawn) [GSK1379737] | 0% | 7% | 0% | 36% | 4% | 12% | 0% | 8% | 0% | 38% |  |  |  |  |  |  |  |  |  |
| O=C(Nc1n[nH]c2nc(-c3ccco3)c(Br)cc12)c1ccc(CN2CCCC2)cc1.O=C(O)[C@H](O)[C@@H](O)C(=O)O [SB-742352] | 0% | 27% | 48% | 0% | 0% | 0% | 4% | 0% | 0% | 0% |  |  |  |  |  |  |  |  |  |
| CC(C)N1CCC(n2cnc(-c3ccc(F)cc3)c2-c2ccnc(N)n2)CC1 [SB-223132] | 0% | 5% | 0% | 27% | 0% | 17% | 0% | 0% | 0% | 0% |  |  |  |  |  |  |  |  |  |
| Cn1ccc2ncnc(Oc3ccc(NC(=O)Nc4cccnc4)c(Cl)c3)c21 | 8% | 0% | 74% | 0% | 0% | 0% | 28% | 0% | 0% | 0% |  |  |  |  |  |  |  |  |  |
| Cl.c1ccc(Cn2ncc3cc(Nc4ncnc5ccccc45)ccc32)cc1 [GW273749] | 0% | 5% | 20% | 0% | 0% | 10% | 3% | 3% | 3% | 0% |  |  |  |  |  |  |  |  |  |
| Cc1cccc(-c2nc(Nc3ccc4[nH]nnc4c3)c3ccccc3n2)n1 [GW867587] | 0% | 0% | 0% | 0% | 20% | 0% | 0% | 0% | 0% | 0% |  |  |  |  |  |  |  |  |  |
| C[C@H]1CC[C@@H](C(=O)Nc2ccccc2)CN1c1cc(-c2ccc3c(N)n[nH]c3c2)nc(N)n1 [GSK2283293] | 0% | 7% | 0% | 0% | 19% | 11% | 14% | 2% | 0% | 17% |  |  |  |  |  |  |  |  |  |
| Cl.Cn1ccc(-c2cccc(Nc3ccnc4cc(-c5nccs5)ccc34)c2)n1 [GW525701] | 0% | 0% | 0% | 0% | 7% | 11% | 0% | 17% | 18% | 50% |  |  |  |  |  |  |  |  |  |
| CS(=O)(=O)CCNCc1ccc(-c2ccc3ncnc(Nc4ccc(OCc5ccccc5)c(Cl)c4)c3c2)o1.Cl [GW574783] | 0% | 0% | 0% | 18% | 42% | 12% | 19% | 11% | 10% | 29% |  |  |  |  |  |  |  |  |  |
